# The list is not random: actives were taken first. Their share in the collection is about 27%.
# CYP2C9 act: activators of human CYP2C9. P11712. recombinant CYP2C9, luciferin-H conversion, luminescence; active compounds read high; factor 1 = untreated enzyme, 0 = blocked. activation factor at 5 µM. 96,000 compounds, 1.4% hits. AID 1024;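 active means activation factor of 2 or more for CYP2C9 at a 5 µM dose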;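 further: 0 = sulfaphenazole-blocked wells and 1 = vehicle-only wells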
# Target sequence (P11712 whole entry, looked up): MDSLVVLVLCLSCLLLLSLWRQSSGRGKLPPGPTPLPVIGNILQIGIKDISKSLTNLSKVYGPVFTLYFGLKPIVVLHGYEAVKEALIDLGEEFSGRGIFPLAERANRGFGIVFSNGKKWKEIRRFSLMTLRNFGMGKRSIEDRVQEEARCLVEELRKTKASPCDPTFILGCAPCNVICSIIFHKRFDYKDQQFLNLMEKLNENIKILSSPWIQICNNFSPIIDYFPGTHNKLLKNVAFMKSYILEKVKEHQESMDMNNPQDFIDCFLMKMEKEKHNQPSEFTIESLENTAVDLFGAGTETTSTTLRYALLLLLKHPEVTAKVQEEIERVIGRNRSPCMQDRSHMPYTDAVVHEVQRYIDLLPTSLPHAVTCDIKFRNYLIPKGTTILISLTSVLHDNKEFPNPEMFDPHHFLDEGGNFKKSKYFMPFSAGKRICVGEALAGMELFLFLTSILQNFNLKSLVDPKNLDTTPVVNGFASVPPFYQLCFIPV
# CYP2C9 inh: inhibitors of human CYP2C9; P11712; CYP2C9 Supersomes, luciferin-H conversion, luminescence; inhibition, % at 5 µM; 96,000 compounds, 20% hits; AID 777;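 active means blocking of liver enzyme CYP2C9 beyond about 50% at 5 µM, limit read from the data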
# CYP2C19 act: activators of human cytochrome P450 2C19; activation factor at 5 µM; 96,000 tested, under 10 active; P33261; recombinant CYP2C19, luciferin-H EGE luminescence; active compounds read high; 0 = fully inhibited enzyme, 1 = untreated enzyme;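 active means activation factor of at least 2 at 5 µM in the primary screen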;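 further: 0 = wells with 2.5 mM tranylcypromine and 1 = vehicle-only wells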
# CYP2C19 inhib: inhibitors of human CYP2C19; P33261; CYP2C19 Supersomes, luciferin-H EGE luminescence, 30 min; inhibition, % at 5 µM; 96,000 compounds, 21% hits; AID 778;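 active means CYP2C19 inhibition above a set limit at 5 µM in the primary screen, cut at about 50% in these data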;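 further: plate controls were negative control wells for no effect and 2.5 mM tranylcypromine positive control for full effect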
# Cav32 inh: blocks human Cav3.2 T-type calcium channel; 100,000 compounds, 4% hits; AID 449739; Cav3.2-expressing cells, Fluo-4 calcium fluorescence FDSS; active compounds read low; B-score at 10 µM; O95180;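 active means single-dose well whose peak fluorescence ratio is a statistical outlier from its plate by either plate-standardised score or position-corrected B-score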
# Numbers without * were called inactive; . = no result given.
SMILES,CYP2C9 act,CYP2C9 inh,CYP2C19 act,CYP2C19 inhib,Cav32 inh
Cc1cc(NC(=O)CSc2ccc3ccccc3c2)no1,0.2,79*,0.5,50*,-2.2
COC(=O)Cn1c(CN2CCN(c3ccc(F)cc3)CC2)nc2c1c(=O)n(C)c(=O)n2C,0.8,23,0.8,25,0.84
O=C(c1ccc(-c2ccccc2)cc1)c1ccccc1C(=O)N1CCOCC1,0.6,37,0.7,34,-1.1
CCc1nnc(NC(=O)CSc2nnc(-c3ccccc3NC(=O)c3ccccc3)o2)s1,0.5,51*,0.9,11,-0.1
COc1ccccc1C1CC(c2ccc(Cl)cc2)Nc2ncnn21 (stereo unspecified),0.3,70*,0,98*,-2.6
CCN(CC)S(=O)(=O)c1ccc2oc(C(=O)NCc3ccc(C)cc3)c(C)c2c1,0.5,51*,0.6,42,-3.4
Cc1nnc(N2C(=O)C(O)=C(C(=O)c3ccco3)C2c2ccc(C(C)(C)C)cc2)s1 (stereo unspecified),.,.,.,.,-3.7*
Cn1c(=O)n(C)c2cc(/C=N/n3cnnc3)ccc21,0.9,12,0.8,17,0.12
CC(c1cccs1)N(C(=O)Nc1ccccc1)C1CCCCC1 (stereo unspecified),0.5,47,1,4,-2.4
COc1ccc(N(C)C(=O)c2cnc(N3CCN(c4ncccn4)CC3)c3ccccc23)cc1,0.3,69*,0.2,79*,.
O=C(NCCOc1nc(N2CCCCC2)nc(N2CCOCC2)n1)Nc1ccccc1,0.3,69*,0.6,38,-1.7
O=C(CSc1ncnc2c1oc1ccccc12)Nc1nc2ccccc2s1,0.2,77*,0.8,16,-1.3
Cc1ccc2c(c1)nnn2C1CCN(CC(=O)NCCc2ccccc2)CC1,0.6,35,0.5,52*,0.051
c1ccc(-n2ncc3c(NCc4ccccn4)ncnc32)cc1,0.3,70*,0.6,42,0.21
CCOC(=O)C1=C(CS(=O)(=O)c2ccccc2)NC(=O)NC1c1ccccc1 (stereo unspecified),1,5,0.8,24,-1.5
CNc1oc(-c2ccccc2Cl)nc1C#N,0.8,16,0.7,26,1
CCOc1ccc(NC(=O)c2cccc3c2C(=O)N(CCOC)C3)cc1,0.3,72*,0.8,20,0.042
Cc1ccccc1CN(c1ccc(C(=O)Nc2ccccc2C(=O)NCc2ccco2)cc1)S(C)(=O)=O,0.2,83*,0,99*,-2
Cc1nc2ccccc2n1CC(=O)OCC(=O)NCCc1ccccc1,1.2,-15,1.2,-17,0.64
O=C(CSc1nnc(-c2ccc(F)cc2)o1)c1ccc2c(c1)OCCO2,0.8,18,1,5,-0.41
O=C(NCc1ccco1)C(c1ccc(F)cc1)N(CC1CCCO1)C(=O)Cn1nnc2ccccc21 (stereo unspecified),0.7,28,0.7,33,-4.9*
Cn1c(SCC(=O)NCc2ccc3c(c2)OCO3)nnc1-c1cccs1,0.4,65*,1,0,0.5
COC(=O)c1cc(S(=O)(=O)N2CCOCC2)c(N2CCOCC2)cc1N1CCOCC1,0.2,76*,0.6,41,2
COc1cc(C(=O)Oc2ccccc2)ccc1OCc1c(C)noc1C,1,3,1,4,-0.0095
O=C(CCCn1c(=O)c2sccc2n(Cc2cc(=O)n3ccccc3n2)c1=O)NCc1ccco1,0.3,66*,0.8,16,0.0059
SMILES,CYP2C9 act,CYP2C9 inh,CYP2C19 act,CYP2C19 inhib,Cav32 inh
Cc1cccc(N2CCN(C(=O)c3ccncc3)CC2)c1C,0.1,86*,0,100*,1.5
CN(Cc1nc(-c2ccncc2)no1)S(=O)(=O)c1ccccc1,0.3,72*,0,99*,0.84
CCN(CC)c1ccc2cc(-c3nnc(-c4ccccc4)o3)c(=O)oc2c1,.,.,.,.,-11*
CCOc1ccccc1-c1nc(C(N)=O)c2[nH]c(=O)n(-c3cccc(C)c3)c2n1,0.4,64*,0.5,48,.
COc1ccc(C(=O)Oc2ccc3oc(=O)sc3c2)cc1,1,4,1.1,-5,0.24
Fc1ccc(/C=C2\CCCC3=C2Nc2ncnn2C3c2ccc(F)cc2)cc1 (stereo unspecified),0.9,15,0.9,6,0.031
CCOC(=O)C(Cc1ccccc1)NC(=O)Cn1nnc(-c2ccc(SC)cc2)n1 (stereo unspecified),0.9,15,0.3,67*,-3.3
Cc1[nH]nc(-c2ccc(O)c(C)c2O)c1-c1cnn(-c2ccccc2)c1,0,99*,0,99*,-0.91
COCCNC(=O)c1cn(C)c2ccc(S(=O)(=O)N(C)C3CCCCC3)cc2c1=O,0.7,32,0.9,8,2.8
CCN1C(=O)c2cccc3c(NC(=O)C(C)(C)C)ccc1c23,0.8,22,0.9,6,-0.41
Cc1cc(S(=O)(=O)NC(C)C)ccc1OCC(=O)N1CCOCC1,0.7,29,0.9,12,1.2
COCCn1nnnc1C(c1ccc(Cl)cc1)N1CCSCC1 (stereo unspecified),0.7,35,0.2,79*,-0.69
Cc1n[nH]c(C)c1N1C(=O)c2cccc3c(N4CCCCCC4)ccc(c23)C1=O,0,97*,0.2,83*,-9.7*
N#Cc1ccc(Cl)cc1NC(=O)COC(=O)c1ccc(S(=O)(=O)N2CCCC2)cc1,1,0,1,-3,0.47
CCOC(=O)/C=C/c1ccc2c(c1)S(=O)(=O)N(Cc1ccc(OC)cc1)[C@H]2CC(=O)OCC,.,.,.,.,0.32
Cc1ccc(NC(=O)c2ccccc2)cc1OC(=O)c1ccccc1,0.8,21,0.7,33,-0.035
O=C(NCc1cccs1)c1ccc2c(c1)OCCO2,0.9,6,1,4,0.29
CC(=O)NC1(c2cccc(F)c2)CCN(C(=O)Nc2ccc(C#N)cc2)CC1,1,4,1.1,-9,1.2
COc1ccc(-c2cc(C(F)(F)F)nc(SCCC(=O)N3CCOCC3)n2)cc1,0.9,14,1,2,-0.23
Cc1cc(C)cc(NC(=O)CCNS(=O)(=O)c2ccc3c(c2)oc(=O)n3C)c1,.,.,.,.,0.38
CCc1ccc2oc(-c3cc(N)ccc3Cl)nc2c1,0.7,26,0.5,53*,-0.82
Cc1cccc(NC(=O)CCCCCN2C(=O)c3ccccc3C2=O)n1,0.2,79*,0.8,24,0.17
COC(=O)c1cc(OC)c(OC)cc1NC(=O)CN1CCOCC1,0.7,28,0.9,7,0.074
CCCOc1ccc(N2C(=O)CC(N(CCC)C(=O)CCC(=O)O)C2=O)cc1 (stereo unspecified),1.2,-16,1.1,-9,-0.18
Fc1ccc(C(c2ccc(F)cc2)N2CCN(C/C=C/c3ccccc3)CC2)cc1,.,.,.,.,-4.5*
SMILES,CYP2C9 act,CYP2C9 inh,CYP2C19 act,CYP2C19 inhib,Cav32 inh
Cc1ccc(-n2c(SCC(=O)Nc3ccc4c(c3)OCO4)nnc2-c2cccs2)cc1,1,2,0.8,18,-1.5
CCOc1ccccc1NC(=O)c1ccc(F)c(S(=O)(=O)N2CCC3(CC2)OCCO3)c1,0.4,58*,0.4,58*,-0.63
CCOc1ccc(C(=O)OCc2nnc(-c3cccs3)o2)cc1OC,0.2,80*,0.3,68*,-0.85
CCOc1ccccc1NC1c2ccccc2C(=O)N1c1cccnc1 (stereo unspecified),0.9,5,0.5,52*,1.5
CSc1sc(C(=O)NN)c2c1C(O)CCC2 (stereo unspecified),.,.,.,.,-2.2
O=C(Nc1ccc2c(c1)OCO2)c1c(F)cccc1F,0.8,17,0.9,13,-3.3*
C=CCNC(=O)COC(=O)COc1ccc(Cl)cc1C,1.2,-15,0.9,7,-0.74
COC(=O)CSC1=C(C#N)C(c2sccc2C)CC(=O)N1 (stereo unspecified),.,.,.,.,1.5
Cc1cc2ncn(C(=O)N3CCCC3)c2cc1C,.,.,.,.,-0.0047
